Laboratory results as given in PubChem BioAssay (Tox21).
Where “and” joins values, the source holds several entries; their conditions need not be identical. Equal entries are not always repeated. Results filed as inconclusive are left out. More than one record can exist for a structure, and the calls need not agree. Calls of active or inactive are those of the source. Unless noted, calls come from the whole dose curve; as a rule, active = well fitted curve in the direction sought with a large enough effect in the repeat runs; inconclusive = weak or mixed curves; inactive = no such curve, though single readings can be large; an effect the other way counts as inactive or inconclusive.

Key:
[1] = qHTS RealTime-Glo MT Cell Viability Assay in HEK293 cells - 0 hour (AID 1224880); note: nearly all actives have a fitted effect of over 45% in size; note: potency is the fitted concentration of half-maximal effect
How it was run: (§1)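 Tox21 screen in HEK293 using RealTime-Glo MT chemistry, with cells and reagent co-dispensed. Luminescence proportional to viable cell number was captured at intervals during 40 h compound exposure at 37 C.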

[2] = A CellTox Green Cytotoxicity Assay to monitor cytotoxicity in HEK293 cells - 32 hour (AID 1224881); note: nearly all actives have a fitted effect of over 40% in size
How it was run: (§2)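 Seeding of HEK293 cells together with cytotoxicity dye preceded a 5 h incubation at 37 C/5% CO2. Test compounds in DMSO were then added and fluorescence monitored across 40 h.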

[3] = A CellTox Green Cytotoxicity Assay to monitor cytotoxicity in HepG2 cells - 0 hour (AID 1224882); note: nearly all actives have a fitted effect of over 35% in size
How it was run: (§3)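 Nonlytic assay: viable cells exclude the dye, so fluorescence scales with cell death. HepG2 at 600 cells/well, compounds added after 5 h, signal read across 40 h.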

[4] = A CellTox Green Cytotoxicity Assay to monitor cytotoxicity in HEK293 cells - 8 hour (AID 1224884); note: nearly all actives have a fitted effect of over 35% in size
How it was run: as §2

[5] = qHTS RealTime-Glo MT Cell Viability Assay in HEK293 cells - 24 hour (AID 1224886); note: nearly all actives have a fitted effect of over 50% in size; note: potency is the fitted concentration of half-maximal effect
How it was run: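 HEK293 cells seeded with NanoLuc/prosubstrate reagent, rested 5 h at 37 C, then dosed and kept at 37 C up to 40 h. Nonlytic real-time luminescence from viable cells read at 0, 8, 16, 24, 32 and 40 h.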

[6] = qHTS RealTime-Glo MT Cell Viability Assay in HEK293 cells - 8 hour (AID 1224887); note: nearly all actives have a fitted effect of over 50% in size; note: potency is the fitted concentration of half-maximal effect
How it was run: as §1

[7] = A CellTox Green Cytotoxicity Assay to monitor cytotoxicity in HEK293 cells - 16 hour (AID 1224888); note: nearly all actives have a fitted effect of over 35% in size
How it was run: as §2

[8] = qHTS RealTime-Glo MT Cell Viability Assay in HepG2 cells - 0 hour (AID 1224889); note: nearly all actives have a fitted effect of over 50% in size; note: potency is the fitted concentration of half-maximal effect
How it was run: (§4)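 HepG2 cells (600/well) were dispensed with RealTime-Glo reagents, incubated 5 h at 37 °C, then treated with compounds in DMSO for up to 40 h. Nonlytic NanoLuc luminescence reflecting viable cells was read at each stated time point.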

[9] = A CellTox Green Cytotoxicity Assay to monitor cytotoxicity in HepG2 cells - 8 hour (AID 1224890); note: nearly all actives have a fitted effect of over 45% in size
How it was run: as §3

[10] = qHTS assay to identify small molecule antagonists of the estrogen receptor alpha (ER-alpha) signaling pathway using the BG1 cell line in the presence of 0.1 nM 17-beta-estradiol - cell viability counter screen (AID 1259241); note: nearly all actives have a fitted effect of over 40% in size
How it was run: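 Cytotoxicity counter-screen: live-cell protease activity measured by fluorescence (30 min reagent step) in the same wells. Cells were VM7Luc4E2 with endogenous ER-alpha and ERE-driven luciferase, treated 22 hr at 37C alongside 0.1 nM 17beta-estradiol final.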

[11] = qHTS assay to identify small molecule antagonists of the androgen receptor (AR) signaling pathway using the MDA cell line in the presence of 0.5 nM R1881 - cell viability counter screen (AID 1259242); note: nearly all actives have a fitted effect of over 45% in size; note: potency is the fitted concentration of half-maximal effect
How it was run: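 R1881 at 0.5 nM final stimulated MDA-kb2 cells during 16 hr compound treatment at 37C. Cytotoxicity read: CellTiter-Fluor fluorescence after 30 min.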

[12] = target: Estrogen receptor (Homo sapiens) (UniProt P03372); test: qHTS assay to identify small molecule antagonists of the estrogen receptor alpha (ER-alpha) signaling pathway using the BG1 cell line in the presence of 0.1 nM 17-beta-estradiol (AID 1259244); note: nearly all actives have a fitted effect of over 50% in size; note: potency is the fitted concentration of half-maximal effect
How it was run: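 VM7Luc4E2; 4xERE-luciferase; 0.1 nM E2 final; 22 h co-incubation, 37C; ONE-Glo luminescence after 30 min at room temperature.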

[13] = qHTS assay to identify small molecule HDAC inhibitors - cell viability counter screen (AID 1259365)
How it was run: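 CellTiter-Glo luminescence (30 min, room temperature) reported viability after a 2 h compound exposure at 37 C. Cells: wild-type HCT-116, 1,500 per well, seeded the night before.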

[14] = qHTS assay to identify small molecule agonists of the sonic hedgehog signaling (Shh) pathway - cell viability counter screen (AID 1259366); note: nearly all actives have a fitted effect of over 50% in size; note: potency is the fitted concentration of half-maximal effect
How it was run: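 Cytotoxicity counter screen: CellTiter-Fluor reagent added after 23 h compound exposure, then 1 h at 37C and fluorescence read. Cells were 3T3 Gli1-Luc, seeded 2,000 per well and dosed 4 h post-plating.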

[15] = qHTS assay to identify small molecule antagonists of the sonic hedgehog signaling (Shh) pathway - cell viability counter screen (AID 1259367); note: nearly all actives have a fitted effect of over 55% in size; note: potency is the fitted concentration of half-maximal effect
How it was run: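 Using CellTiter-Fluor, viability of Gli1-Luc reporter 3T3 cells is read by fluorescence in the wells used for the Shh luciferase assay. Treatment lasts 23 hr with conditioned medium, then reagent 1 hr at 37C.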

[16] = A CellTox Green Cytotoxicity Assay to monitor cytotoxicity in HepG2 cells - 32 hour (AID 1224883); note: nearly all actives have a fitted effect of over 50% in size; note: potency is the fitted concentration of half-maximal effect
How it was run: as §3

[17] = qHTS RealTime-Glo MT Cell Viability Assay in HepG2 cells - 16 hour (AID 1224885); note: nearly all actives have a fitted effect of over 50% in size
How it was run: as §4

[18] = qHTS assay to identify small molecule phospholipidosis (PLD) inducers (AID 1259344; active = well fitted curve in the direction sought with a large enough effect; an effect the other way counts as inactive or inconclusive)
How it was run: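 Fluorescent phospholipid staining (LipidTOX Red) measured by automated microscopy in fixed HepG2 cells after 24 h treatment; nuclei counterstained with Hoechst 33342; amiodarone as reference inducer.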

[19] = qHTS assay to identify small molecule HDAC inhibitors (AID 1259364); note: potency is the fitted concentration of half-maximal effect;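 note: wild-type HCT-116 cells with endogenous class I/II HDAC activity; nearly all actives have a fitted effect of over 45% in size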
How it was run: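 Relative class I and II HDAC activity is taken from the luminogenic signal in HCT-116 cells, with compound exposure 2 hr and reagent development 30 min at room temperature.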

[20] = target: Androgen receptor (Homo sapiens) (UniProt P10275); test: qHTS assay to identify small molecule antagonists of the androgen receptor (AR) signaling pathway using the MDA cell line in the presence of 0.5 nM R1881 (AID 1259243); note: nearly all actives have a fitted effect of over 50% in size
How it was run: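 We exposed MDA-kb2 cells to compounds under 0.5 nM R1881 stimulation for 16 hr at 37C and quantified MMTV-driven luciferase by luminescence.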

Measured: Potency

Sequence of Androgen receptor (Homo sapiens) (P10275 whole entry, looked up): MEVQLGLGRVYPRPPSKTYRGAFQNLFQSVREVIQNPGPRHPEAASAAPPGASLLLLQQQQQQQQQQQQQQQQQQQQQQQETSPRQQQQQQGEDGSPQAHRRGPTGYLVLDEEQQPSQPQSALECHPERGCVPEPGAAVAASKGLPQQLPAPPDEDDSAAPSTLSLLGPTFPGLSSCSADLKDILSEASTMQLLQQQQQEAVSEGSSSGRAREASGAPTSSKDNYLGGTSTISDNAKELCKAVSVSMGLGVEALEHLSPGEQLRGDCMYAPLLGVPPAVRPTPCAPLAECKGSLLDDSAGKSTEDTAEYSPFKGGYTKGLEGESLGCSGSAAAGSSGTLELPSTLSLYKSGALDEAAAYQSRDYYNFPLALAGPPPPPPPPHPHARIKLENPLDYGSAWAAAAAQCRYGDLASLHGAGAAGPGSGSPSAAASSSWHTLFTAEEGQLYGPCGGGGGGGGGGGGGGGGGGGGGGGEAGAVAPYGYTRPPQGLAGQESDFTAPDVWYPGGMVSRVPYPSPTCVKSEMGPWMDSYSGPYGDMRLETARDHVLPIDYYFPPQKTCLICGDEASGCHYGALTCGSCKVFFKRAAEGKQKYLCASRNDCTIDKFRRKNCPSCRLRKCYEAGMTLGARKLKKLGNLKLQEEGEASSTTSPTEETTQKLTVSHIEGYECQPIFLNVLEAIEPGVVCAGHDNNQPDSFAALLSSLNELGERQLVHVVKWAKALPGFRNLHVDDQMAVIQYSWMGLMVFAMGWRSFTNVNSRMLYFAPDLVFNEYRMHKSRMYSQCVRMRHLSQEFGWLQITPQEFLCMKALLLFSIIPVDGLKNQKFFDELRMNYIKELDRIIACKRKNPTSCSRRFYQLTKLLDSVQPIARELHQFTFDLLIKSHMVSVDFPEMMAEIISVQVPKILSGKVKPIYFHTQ
Sequence of Estrogen receptor (Homo sapiens) (P03372 whole entry, looked up): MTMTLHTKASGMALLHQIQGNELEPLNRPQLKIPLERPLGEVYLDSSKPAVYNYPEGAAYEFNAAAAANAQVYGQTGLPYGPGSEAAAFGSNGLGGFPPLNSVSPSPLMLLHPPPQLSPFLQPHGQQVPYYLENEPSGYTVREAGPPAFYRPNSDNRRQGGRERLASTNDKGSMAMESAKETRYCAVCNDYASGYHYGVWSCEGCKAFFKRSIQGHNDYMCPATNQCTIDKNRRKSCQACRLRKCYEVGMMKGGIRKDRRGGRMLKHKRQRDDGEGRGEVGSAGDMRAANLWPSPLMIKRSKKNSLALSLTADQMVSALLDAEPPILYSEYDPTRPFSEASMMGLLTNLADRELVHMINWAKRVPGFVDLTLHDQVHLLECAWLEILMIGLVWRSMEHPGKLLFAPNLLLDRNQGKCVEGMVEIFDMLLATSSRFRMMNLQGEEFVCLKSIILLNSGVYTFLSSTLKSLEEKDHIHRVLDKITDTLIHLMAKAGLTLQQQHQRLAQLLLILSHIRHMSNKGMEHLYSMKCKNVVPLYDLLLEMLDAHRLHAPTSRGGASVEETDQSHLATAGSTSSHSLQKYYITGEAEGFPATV

Cc1ccccc1C(OCCN(C)C)c1ccccc1 (stereo unspecified)
not listed: [16] | [17] | [18] | [19] | [20]
inactive: all other assays above

CC(O)CO (stereo unspecified)
not listed: [2] | [19] | [20]
inactive: all other assays above

O=C(O)c1cccc([N+](=O)[O-])c1
not listed: [12] | [16] | [17] | [18] | [19] | [20]
inactive: all other assays above

O=C1CN(/N=C/c2ccc([N+](=O)[O-])o2)C(=O)N1
active: [14] 48.6 µM | [15] 48.4 µM and 38.6 µM
not listed: [10] | [17] | [20]
inactive: all other assays above

O=S(=O)(O)NC1CCCCC1
not listed: [2] | [10] | [12] | [19] | [20]
inactive: all other assays above

Cn1c(=O)c2[nH]cnc2n(C)c1=O
not listed: [2] | [10] | [16] | [17] | [20]
inactive: all other assays above

NC(N)=O
23 µM (active) and inactive: [14]
16.3 µM (active) and inactive: [15]
not listed: [2] | [10] | [20]
inactive: all other assays above

COc1ccc2[nH]cc(CCNC(C)=O)c2c1
not listed: [2] | [10] | [16] | [17] | [20]
inactive: all other assays above

O=C(O)CS
inactive and 30.9 µM (active): [14]
not listed: [2] | [10] | [16] | [17] | [18] | [20]
inactive: all other assays above

CCCCC(CC)COC(=O)/C=C/c1ccc(OC)cc1 (stereo unspecified)
not listed: [2] | [10] | [17]
inactive: all other assays above

O=NO
not listed: [2] | [10] | [12] | [16] | [17] | [18] | [20]
inactive: all other assays above

COc1c2occc2cc2ccc(=O)oc12
inactive and 21.9 µM (active): [5] | [6]
not listed: [2] | [10] | [12] | [16] | [17] | [19] | [20]
inactive: all other assays above

Cc1cn([C@H]2C[C@H](N=[N+]=[N-])[C@@H](CO)O2)c(=O)[nH]c1=O
70.5 µM (active) and inactive: [15]
not listed: [2] | [17] | [19] | [20]
inactive: all other assays above

O=C(O)c1[nH]n(-c2ccc(S(=O)(=O)O)cc2)c(=O)c1N=Nc1ccc(S(=O)(=O)O)cc1
active: [14] 27.4 µM and 25.5 µM | [15] 30.7 µM and 25.5 µM
not listed: [2] | [10] | [11] | [17] | [19] | [20]
inactive: all other assays above

OC(Cn1cncn1)(Cn1cncn1)c1ccc(F)cc1F
not listed: [2] | [10] | [16] | [17] | [19] | [20]
inactive: all other assays above

O=C(O)c1cccnc1
not listed: [2] | [12] | [19] | [20]
inactive: all other assays above

O=C(O)CCCCC(=O)O
not listed: [2] | [10] | [16] | [17] | [20]
inactive: all other assays above

CNC[C@H](O)c1cccc(O)c1
not listed: [2] | [10] | [12] | [16] | [20]
inactive: all other assays above

O=C(O)/C=C\C(=O)O
inactive: [1] | [3] | [4] | [5] | [6] | [7] | [8] | [9] | [13] | [14] | [15]

O=C(O)CCCCCCCC(=O)O
not listed: [2] | [10] | [12] | [16] | [20]
inactive: all other assays above

CC(O)CN(CCN(CC(C)O)CC(C)O)CC(C)O (stereo unspecified)
not listed: [2] | [7] | [10] | [12] | [17] | [19] | [20]
inactive: all other assays above

CC(C)[C@@H]1CC[C@@H](C)C[C@H]1O
not listed: [2] | [10] | [12] | [17]
inactive: all other assays above

O=C(O)C(=O)O
not listed: [2] | [12] | [16] | [18] | [19] | [20]
inactive: all other assays above

Cc1ccc(O)cc1
not listed: [2] | [10] | [12] | [17]
inactive: all other assays above

CC(=O)OCC(COC(C)=O)OC(C)=O
not listed: [2] | [10] | [12] | [19] | [20]
inactive: all other assays above

O=S(=O)(O)c1ccc2cc(O)ccc2c1
not listed: [2] | [10] | [12] | [16] | [18] | [20]
inactive: all other assays above

CC(=O)Nc1nnc(S(N)(=O)=O)s1
not listed: [2] | [10] | [16] | [17] | [20]
inactive: all other assays above

CCCNC(=O)NS(=O)(=O)c1ccc(Cl)cc1
not listed: [2] | [10] | [16] | [17] | [19] | [20]
inactive: all other assays above

OCCc1ccccc1
not listed: [2] | [10] | [12] | [16] | [17] | [20]
inactive: all other assays above

CCCN(CCC)S(=O)(=O)c1ccc(C(=O)O)cc1
not listed: [2] | [10] | [12] | [19]
inactive: all other assays above

C1N2CN3CN1CN(C2)C3
not listed: [2] | [10] | [12] | [16] | [17]
inactive: all other assays above

Nc1ccc(S(=O)(=O)c2ccc(N)cc2)cc1
not listed: [2] | [10] | [16] | [20]
inactive: all other assays above

O=C(c1ccccc1)c1ccccc1
not listed: [2] | [12] | [16] | [19]
inactive: all other assays above

CC(C)(Oc1ccc(C2CC2(Cl)Cl)cc1)C(=O)O (stereo unspecified)
not listed: [2] | [17]
inactive: all other assays above

N=C(N)c1ccc(OCCCCCOc2ccc(C(=N)N)cc2)cc1
active: [5] 19.4 µM and 18.6 µM | [12] 13.6 µM and 18.5 µM | [19] 8.59 µM and 9.26 µM
48.8 µM (active) and inactive: [16]
not listed: [2] | [17] | [20]
inactive: all other assays above

O=C(O)c1cc(N=Nc2ccc(S(=O)(=O)Nc3ccccn3)cc2)ccc1O
active: [1] 12.3 µM and 19.5 µM and 16.9 µM | [8] 11 µM and 21.9 µM | [14] 21.8 µM and 24.3 µM | [15] 21.8 µM and 27.3 µM
27.4 µM (active) and inactive: [11]
not listed: [2] | [10] | [12] | [17] | [19] | [20]
inactive: all other assays above
